Measured values reported in PubChem BioAssay (Tox21).
Results filed as inconclusive are left out. Entries that show only a call come without a potency. A number with no mark means an inactive call. Activity calls are given as the source filed them. Unless noted, calls follow the shape of the dose curve; as a rule, active = well fitted curve in the direction sought with a large enough effect in the repeat runs; inconclusive = weak or mixed curves; inactive = no such curve, though single readings can be large; an effect the other way counts as inactive or inconclusive.

Assays:
[1] = qHTS assay to identify small molecule agonists of the vitamin D receptor (VDR) signaling pathway - cell viability counter screen (AID 743224); also: series mostly up to about 63 µM; nearly all actives have a fitted effect of over 50% in size
Outline: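 In parallel with the bla FRET readout, cytotoxicity toward VDR-bla cells after 16 h compound exposure was assessed by CellTiter-Glo, with luminescence recorded after a 30 min room-temperature incubation.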

[2] = qHTS assay to identify small molecule antagonists of the vitamin D receptor (VDR) signaling pathway - cell viability counter screen (AID 743225); also: nearly all actives have a fitted effect of over 50% in size
Outline: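 Cytotoxicity toward the VDR-bla HEK 293T line was scored by ATP-based CellTiter-Glo luminescence, read in the wells already used for the beta-lactamase readout after 16 h compound treatment under 3 nM 1-alpha,25-dihydroxyvitamin D3 stimulation.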

[3] = qHTS assay to identify small molecule agonists of the NFkB signaling pathway (AID 1159509; active = well fitted curve in the direction sought with a large enough effect in the signal ratio in the repeat runs, not every such curve was filed as active; the % refers to the signal ratio; also: series mostly up to about 61 µM)
Outline: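 Beta-lactamase reporter assay run in quantitative high-throughput format on an NF-kB-responsive ME-180 line, with 5 hr compound treatment and a FRET-based blue/green fluorescence readout.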

[4] = qHTS assay to identify small molecule agonists of the NFkB signaling pathway - cell viability counter screen (AID 1159515; calls by dose curve; also: series mostly up to about 61 µM; nearly all actives have a fitted effect of over 55% in size)
Outline: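 Plate 2,000 NFkB-bla ME-180 cells/well; incubate overnight. Add compounds, 5 hr at 37 C. Add FRET substrate, 1.5 hr RT. Add CellTiter-Glo, 30 min RT; read luminescence.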

[5] = qHTS assay to identify small molecule agonists of the endoplasmic reticulum stress response signaling pathway (AID 1159516; active = well fitted activation curve with a large enough effect in the signal ratio in the repeat runs, not every such curve was filed as active; the % refers to the signal ratio)
Outline: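 Beta-lactamase expression from the ER stress response element in HeLa reporter cells is quantified with the LiveBLAzer B/G FRET substrate, read at 405 nm excitation after 2 hr at room temperature, following 5 hr compound treatment at 37 C.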

[6] = qHTS assay to identify small molecule agonists of the endoplasmic reticulum stress response signaling pathway - cell viability counter screen (AID 1159517; calls by dose curve; also: nearly all actives have a fitted effect of over 50% in size; also: potency is read from the fitted curve at half-maximal effect)
Outline: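 Steps: seed 1,500 ESRE-bla HeLa cells per well; incubate overnight at 37 C, 5% CO2; add compounds in DMSO for 5 hr; run FRET substrate 2 hr RT; add CellTiter-Glo, wait 30 min, read luminescence.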

[7] = qHTS assay to identify small molecule antagonists of the retinoid-related orphan receptor gamma (ROR-gamma) signaling pathway - cell viability counter screen (AID 1159520); also: nearly all actives have a fitted effect of over 50% in size
Outline: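 Tet-on ROR gamma CHO cells were given compounds for 2 hr, then doxycycline hyclate at 1 uM final, and incubated 16 hr at 37 C. Viability was measured as ATP content by CellTiter-Glo luminescence.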

[8] = target: Nuclear receptor ROR-gamma (Homo sapiens) (UniProt P51449); assay: qHTS assay to identify small molecule antagonists of the retinoid-related orphan receptor gamma (ROR-gamma) signaling pathway (AID 1159521)
Outline: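 Readout: ONE-Glo luciferase luminescence, 30 min at room temperature. System: Tet-on RORγ CHO, RORE-LUC. Sequence: compound 2 h, doxycycline 1 uM final, 16 h at 37 C.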

[9] = qHTS assay to identify small molecule agonists of the AP-1 signaling pathway - cell viability counter screen (AID 1159525; calls by dose curve; also: nearly all actives have a fitted effect of over 55% in size)
Outline: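 Same-well cytotoxicity counter screen of the Tox21 10K library in ME-180 cells. The readout is ATP-dependent luminescence after 5 h compound treatment. Data are normalised to DMSO and tetra n-octyl ammonium bromide controls.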

[10] = qHTS assay to identify small molecule agonists of the AP-1 signaling pathway (AID 1159526; calls by dose curve)
[11] = target: Retinoic acid receptor RXR-alpha (Homo sapiens) (UniProt P19793); assay: qHTS assay to identify small molecule agonists of the RXR signaling pathway (AID 1159527; calls by dose curve; also: nearly all actives have a fitted effect of over 35% in size)
Outline: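 Reporter activation is measured as beta-lactamase activity via FRET substrate cleavage (emission 460/530 nm) in HEK 293T cells expressing an RXR-alpha-driven bla construct, following 16 hr compound exposure at 37 C.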

[12] = qHTS assay to identify small molecule agonists of the RXR signaling pathway - cell viability counter screen (AID 1159529)
Outline: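 Tox21 10K compounds were tested for cytotoxicity against GeneBLAzer RXR-alpha HEK 293T cells grown in 2% charcoal-stripped FBS. Exposure lasted 16 hr at 37 C, 5% CO2; viability read by CellTiter-Glo luminescence.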

[13] = qHTS assay to identify small molecule antagonists of the retinoid acid receptor (RAR) signaling pathway - cell viability counter screen (AID 1159551); also: nearly all actives have a fitted effect of over 35% in size
Outline: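 Viability of C3RL4 cells is quantified from ATP by luminescence after 6 h treatment at 37 C with compounds and 1 uM retinol.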

[14] = qHTS assay to identify small molecule antagonists of the retinoic acid receptor (RAR) signaling pathway (AID 1159552; also: nearly all actives have a fitted effect of over 50% in size)
Outline: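 Overnight-plated C3RL4 reporter cells get compound, then retinol to 1 uM final; plates sit 6 hr at 37 C, 5% CO2. A luciferase reagent is added and light output recorded after 30 min at room temperature.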

[15] = qHTS assay to identify small molecule agonists of the retinoic acid receptor (RAR) signaling pathway (AID 1159553); also: potency is read from the fitted curve at half-maximal effect
Outline: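 Compounds dissolved in DMSO were pinned onto C3RL4 cells seeded the previous day, and plates were held 6 hr at 37 C. RARE-driven luciferase output was then read by luminescence.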

Retinoic acid receptor RXR-alpha (Homo sapiens), sequence (P19793 whole entry, looked up): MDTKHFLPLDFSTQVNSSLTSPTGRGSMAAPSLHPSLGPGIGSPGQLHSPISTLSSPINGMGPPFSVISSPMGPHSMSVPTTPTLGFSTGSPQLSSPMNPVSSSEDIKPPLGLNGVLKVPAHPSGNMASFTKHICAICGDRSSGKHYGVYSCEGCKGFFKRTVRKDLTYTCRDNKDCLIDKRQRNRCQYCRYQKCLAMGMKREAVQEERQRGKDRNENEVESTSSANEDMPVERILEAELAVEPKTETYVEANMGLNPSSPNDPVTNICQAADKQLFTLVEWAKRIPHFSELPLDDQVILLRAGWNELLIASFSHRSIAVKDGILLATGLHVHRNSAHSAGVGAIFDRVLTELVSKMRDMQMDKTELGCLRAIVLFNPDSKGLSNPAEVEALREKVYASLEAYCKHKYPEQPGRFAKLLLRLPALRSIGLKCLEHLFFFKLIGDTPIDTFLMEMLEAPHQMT

In the case of CSc1nc(N=[N+]=[N-])nc(NC(C)C)n1, the Potency [1] is reported as “inactive”, the outcome [2] is reported as “inactive” and the outcome [3] is reported as “inactive”. For the same compound, the outcome [4] was “inactive”, the outcome [5] was “inactive” and the Potency [6] was “inactive”. For the same compound, the Potency [7] was “inactive”, the Potency [8] was “inactive” and the Potency [9] was “inactive”. The outcome [10] was “inactive”, the Potency [11] was “inactive” and the Potency [12] was “inactive”. For the same compound, the Potency [13] was “inactive”.
With CC(C)CC(N(C)C)C1(c2ccc(Cl)cc2)CCC1 (stereo not given) the outcome [2] was “inactive”, the outcome [3] was “inactive” and the outcome [4] was “inactive”. For the same compound, the outcome [5] was “inactive”, the Potency [6] was “inactive” and the Potency [7] was “inactive”. The Potency [8] was “inactive”, the Potency [9] was “inactive” and the outcome [10] was “inactive”. For the same compound, the Potency [11] was “inactive”, the Potency [12] was “inactive” and the Potency [13] was “inactive”.
In the case of CN/C(=N\[N+](=O)[O-])NCC1CCOC1 (stereo not given), the Potency [1] is reported as “inactive”, the outcome [3] is reported as “inactive” and the outcome [4] is reported as “inactive”. The outcome [5] was “inactive”, the Potency [6] was “inactive” and the Potency [7] was “inactive”. For the same compound, the Potency [8] was “inactive”, the Potency [9] was “inactive” and the outcome [10] was “inactive”. The Potency [11] was “inactive”, the Potency [12] was “inactive” and the Potency [13] was “inactive”.
With CCCCP(CCCC)CCCC the Potency [1] was “inactive”, the outcome [2] was “inactive” and the outcome [3] was “inactive”. The outcome [4] was “inactive”, the outcome [5] was “inactive” and the Potency [6] was “inactive”. For the same compound, the Potency [7] was “inactive”, the Potency [8] was “inactive” and the Potency [9] was “inactive”. For the same compound, the outcome [10] was “inactive”, the Potency [11] was “inactive” and the Potency [12] was “inactive”. The Potency [13] was “inactive”.
For Fc1cc(Br)ccc1CBr, the Potency [1] was “inactive”, the outcome [2] was “inactive” and the outcome [3] was “inactive”. The outcome [4] was “inactive”, the outcome [5] was “inactive” and the Potency [6] was “inactive”. For the same compound, the Potency [7] was “inactive”, the Potency [8] was “inactive” and the Potency [9] was “inactive”. The outcome [10] was “inactive”, the Potency [11] was “inactive” and the Potency [12] was “inactive”. For the same compound, the Potency [13] was “inactive”.
For COc1cc(OC)nc(Oc2cccc(Oc3nc(OC)cc(OC)n3)c2C(=O)O)n1, the outcome [3] was “inactive”, the outcome [4] was “inactive” and the outcome [5] was “inactive”. The Potency [6] was “inactive”, the Potency [7] was “inactive” and the Potency [8] was “inactive”. The Potency [9] was “inactive”, the outcome [10] was “inactive” and the Potency [11] was “inactive”. The Potency [12] was “inactive” and the Potency [13] was “inactive”.
With O=[N+]([O-])c1ccc(CBr)cc1 the Potency [1] was “inactive”, the outcome [2] was “inactive” and the outcome [3] was “inactive”. The outcome [4] was “inactive”, the outcome [5] was “inactive” and the Potency [6] was 27.2 µM (active). The Potency [7] was “inactive”, the Potency [8] was “inactive” and the Potency [9] was “inactive”. The outcome [10] was “inactive”, the Potency [12] was “inactive” and the Potency [13] was “inactive”. For the same compound, the Potency [14] was “inactive” and the Potency [15] was “inactive”.
In the case of CC(C1CC1)C(O)(Cn1cncn1)c1ccc(Cl)cc1 (stereo not given), the Potency [1] is reported as “inactive”, the outcome [2] is reported as “inactive” and the outcome [3] is reported as “inactive”. For the same compound, the outcome [4] was “inactive”, the outcome [5] was “inactive” and the Potency [6] was “inactive”. For the same compound, the Potency [7] was “inactive”, the Potency [8] was “inactive” and the Potency [9] was “inactive”. The outcome [10] was “inactive”, the Potency [12] was “inactive” and the Potency [13] was “inactive”. For the same compound, the Potency [14] was “inactive” and the Potency [15] was “inactive”.
With O=[N+]([O-])c1ccc2c3c(cccc13)CC2 the Potency [1] was “inactive”, the outcome [2] was “inactive” and the outcome [3] was “inactive”. The outcome [4] was “inactive”, the outcome [5] was “inactive” and the Potency [6] was “inactive”. For the same compound, the Potency [7] was “inactive”, the Potency [8] was “inactive” and the Potency [9] was “inactive”. For the same compound, the outcome [10] was “inactive”, the Potency [12] was “inactive” and the Potency [13] was “inactive”. The Potency [14] was “inactive” and the Potency [15] was “inactive”.
In the case of CNC(=O)N(C)c1nc2ccccc2s1, the Potency [1] is reported as “inactive”, the outcome [2] is reported as “inactive” and the outcome [3] is reported as “inactive”. The outcome [4] was “inactive”, the outcome [5] was “inactive” and the Potency [6] was “inactive”. The Potency [7] was “inactive”, the Potency [8] was “inactive” and the Potency [9] was “inactive”. For the same compound, the outcome [10] was “inactive”, the Potency [12] was “inactive” and the Potency [13] was “inactive”. For the same compound, the Potency [14] was “inactive” and the Potency [15] was 2.43 µM (active).
